Data on 40 compounds can be found in PubChem BioAssay (NCI).

About 79,000 compounds went through this panel and 15% of them were active in at least one assay; those are over-represented in the sample as a whole. Unmarked numbers belong to inactive results. The source made the active and inactive calls. Cut-off read from the data, not from the text of the source: active = growth inhibition above about 70%; inactive = the rest. Where a SMILES comes first, the peptide text is derived from it. The star is where a group is joined. Cbz = O=C(OCc1ccccc1)*

The first test is described as follows: NCI Yeast Anticancer Drug Screen. Data for the sgs1 mgt1 strain (AID 161).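 Note: 0% = growth of cultures given vehicle only.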 The following applies: S. cerevisiae sgs1 mgt1 strain, at 50.0 µM, hits give high values. Put shortly: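 Compounds are added to genetically altered yeast, and growth is compared with cultures given vehicle alone to give percent inhibition.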
`C/C(CCl)=N/NC(N)=S`: the growth inhibition is -18.4%.
Still for that read-out and setting: the same measure for `Cc1cc(Br)cc(Cl)c1O`: 6.55%; for `Cc1cc2c(cc1C)NC1=C(N2)OC(c2ccc(Cl)cc2)C1=O` (configuration not stated): 44.6%.
Still for that read-out and setting: the same measure for `C[N+](C)(C)CC(=O)N/N=C(/Cc1nc2ccc([N+](=O)[O-])cc2[nH]c1=O)C(=O)Nc1cc(C(F)(F)F)ccc1Cl`: 3.35%; for `Cc1ccc(NS(=O)(=O)c2ccc(F)cc2)c(C)c1`: -2%; for `Cc1nsc2[nH]c(=O)n(Nc3ccc(O)cc3)c(=O)c12`: -18.7%.
On the same count and under the same terms, in the case of `O=S(=O)(O)Cc1cccc2ccccc12` it was 11.8%.
For `C[N+]([O-])=C(c1ccccc1)c1ccccc1`, the growth inhibition is -9.4%.
Still for that read-out and setting: in the case of `CCCCCCC(C)OC(=O)CCl` (configuration not stated) it was 2.25%.
The same measure, in the same setting: the same measure for `CC(Oc1ccc2c(-c3ccc(Cl)cc3)cc(=O)oc2c1)C(=O)O` (configuration not stated): 13.6%; for `CC(=O)Nc1cc2c3c(c1)CCCN3CCC2`: -38.2%.
`C/C(=N\N=Nc1ccc(N(C)C)cc1)c1ccccc1`: the growth inhibition is -5.25%.
Still for that read-out and setting: the same measure for `CS/N=C(\c1ccccc1)N(C)C`: -1.45%.
On the same count and under the same terms, in the case of `O=C1c2cscc2C(=O)c2c(OCc3ccccc3)ccc(OCc3ccccc3)c21` it was -7.45%.
On the same count and under the same terms, the same measure for `Oc1ccc2c(c1)OCC(O)(c1ccccc1O)C2` (configuration not stated): 6.3%; for `COc1c(-c2cccs2)oc2c(CC(=O)O)cccc2c1=O`: 28.1%; for `CSc1nc2c(nc(N)n2C2OC(CO)C(O)C(O)C2O)c(=O)[nH]1` (configuration not stated): -1.85%.
Regarding `Clc1ccc([I+]c2ccc(Cl)cc2)cc1`, the growth inhibition was 97.5% (active).
On the same count and under the same terms, the same measure for `Cc1cc2c(cc1Cl)SC(NNC(=O)c1ccncc1)=NS2(=O)=O`: -45.9%.
Same read-out and setting: in the case of `Cc1ccc(S(=O)(=O)C2c3nc4ccccc4cc3-c3nc4ccccc4nc32)cc1` (configuration not stated) it was -17.8%.
Same read-out and setting: the same measure for `CC1C(=O)OC(=O)C1C` (configuration not stated): 11.5%; for `COC(=O)c1ccccc1NC(=NC1CCCCCC1)NS(=O)(=O)c1ccc(C)cc1`: -13.8%.

The next test can be described thus: NCI Yeast Anticancer Drug Screen. Data for the cln2 rad14 strain (AID 165).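 Note: 0% = growth equal to vehicle treated cultures.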 Conditions: S. cerevisiae cln2 rad14 strain, at 50.0 µM, hits give high values. Put shortly:
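Growth inhibition, relative to vehicle-treated controls, is the read-out. The test organism is a yeast strain with defined genetic alterations, cln2 rad14.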
For the compound `O=CC1CCCO1` (configuration not stated), the growth inhibition was 6.9%.
Still for that read-out and setting: the same measure for `CSc1ccc(OC(=O)Nc2cc([N+](=O)[O-])ccc2F)cc1C`: 12.2%; for `O=S1(=O)CCC(Br)c2ccccc21` (configuration not stated): -38.5%.
Still for that read-out and setting: in the case of `CNC(=S)Nc1ccccc1` it was -8.15%; in that of `N#Cc1[nH]nc2nc[nH]c(=O)c12`, -9.95%.
On the same count and under the same terms, the same measure for `CCN(CCO)CC(O)Cn1cnc2c(N)ncnc21` (configuration not stated): 26.6%; for `O=c1[nH]c2cc3ccccc3cc2c2ccccc12`: -15.7%.
As for `O=C(NCc1ccc(Cl)c(Cl)c1)Nc1ccccc1F`, the growth inhibition was 9.65%.
As to `C(=NCCSSCCN=Cc1ccccc1)c1ccccc1`, the growth inhibition is 10.1%.
On the same count and under the same terms, the same measure for `Cc1nc(Cc2ccc(O)c(O)c2)c(C)o1`: -17.2%; for `COC(=O)C(NC(=O)C(C)NC(=O)C1CCCN1C(=O)CNC(=O)C(CO)NC(=O)C(NC(=O)OCc1ccccc1)C(C)O)C(C)O` (configuration not stated) (Cbz-TSGPAT-OMe; configuration not given here): -10.2%; for `Nc1nc2ncc(CCCNc3ccc(C(=O)NC(CCC(=O)O)C(=O)O)cc3)nc2c(=O)[nH]1` (configuration not stated): 10.2%.
Still for that read-out and setting: the same measure for `CC(C)N(C=C(C#N)C#N)C(C)C`: -57.5%.
Regarding `COc1ccc(OC)c(CCCCC(N)=O)c1`, the growth inhibition is 1.4%.
Same read-out and setting: the same measure for `O=CC(=O)c1ccccc1O`: 18.3%.
Turning to `COc1ccc(C(CC(=O)O)c2ccc(OC)cc2OC)cc1` (configuration not stated), the growth inhibition is -24.5%.
With `CC(COC(=O)c1ccc(N)cc1)NC1CCCCC1` (configuration not stated), the growth inhibition was 13.7%.
Consider `CC(=O)O[C@@H]1[C@H]2[C@@H](OC(=O)c3ccccc3)[C@@H](C)C[C@]2(O)[C@H](OC(C)=O)[C@@]2(C)[C@@H]3C[C@@](C)(OC(C)=O)C[C@@H](OC(C)=O)[C@@]3(OC(C)=O)C[C@@]12C`, for which the growth inhibition was -32.8%.
On the same count and under the same terms, in the case of `C/C(CCl)=N/NC(N)=S` it was 7%; in that of `Cc1cc(Br)cc(Cl)c1O`, -11.2%.
The same measure, in the same setting: in the case of `Cc1cc2c(cc1C)NC1=C(N2)OC(c2ccc(Cl)cc2)C1=O` (configuration not stated) it was 2%.
Same read-out and setting: the same measure for `C[N+](C)(C)CC(=O)N/N=C(/Cc1nc2ccc([N+](=O)[O-])cc2[nH]c1=O)C(=O)Nc1cc(C(F)(F)F)ccc1Cl`: 8.55%; for `Cc1ccc(NS(=O)(=O)c2ccc(F)cc2)c(C)c1`: -14.2%; for `Cc1nsc2[nH]c(=O)n(Nc3ccc(O)cc3)c(=O)c12`: 8.75%.
Turning to `O=S(=O)(O)Cc1cccc2ccccc12`, the growth inhibition was -17.6%.
Same read-out and setting: in the case of `C[N+]([O-])=C(c1ccccc1)c1ccccc1` it was 4.5%; in that of `CCCCCCC(C)OC(=O)CCl` (configuration not stated), 6.1%.
On to `CC(Oc1ccc2c(-c3ccc(Cl)cc3)cc(=O)oc2c1)C(=O)O` (configuration not stated), for which the growth inhibition was 19.1%.
On the same count and under the same terms, in the case of `CC(=O)Nc1cc2c3c(c1)CCCN3CCC2` it was 25.9%; in that of `C/C(=N\N=Nc1ccc(N(C)C)cc1)c1ccccc1`, 15.9%.
In the case of `CS/N=C(\c1ccccc1)N(C)C`, the growth inhibition is -25.1%.
The same measure, in the same setting: the same measure for `O=C1c2cscc2C(=O)c2c(OCc3ccccc3)ccc(OCc3ccccc3)c21`: -5.3%; for `Oc1ccc2c(c1)OCC(O)(c1ccccc1O)C2` (configuration not stated): 7.95%; for `COc1c(-c2cccs2)oc2c(CC(=O)O)cccc2c1=O`: 5.9%.
Still for that read-out and setting: the same measure for `CSc1nc2c(nc(N)n2C2OC(CO)C(O)C(O)C2O)c(=O)[nH]1` (configuration not stated): -1.2%; for `Clc1ccc([I+]c2ccc(Cl)cc2)cc1`: 97.4% (active).
Still for that read-out and setting: in the case of `Cc1cc2c(cc1Cl)SC(NNC(=O)c1ccncc1)=NS2(=O)=O` it was -32.4%; in that of `Cc1ccc(S(=O)(=O)C2c3nc4ccccc4cc3-c3nc4ccccc4nc32)cc1` (configuration not stated), -81.8%; in that of `CC1C(=O)OC(=O)C1C` (configuration not stated), 4%.
With `COC(=O)c1ccccc1NC(=NC1CCCCCC1)NS(=O)(=O)c1ccc(C)cc1`, the growth inhibition is -8.15%.
